One test relates to MCC-13. As to the kind of experiment: qHTS assay to identify novel small-molecules to repurpose for Merkel cell carcinoma treatment (AID 1296009). Further: nearly all actives have a fitted effect of over 60% in size. Conditions: MCC and control cell lines, CellTiter-Glo viability, 72 h; series mostly up to 46 µM. The procedure, abridged:
(§1)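 Dose-response viability screen; 72 hr exposure at 37 degree celsius; CellTiter-Glo added, 10 min room temperature, luminescence read; RLUs scaled between no-cell and DMSO wells.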

A further test relates to MCC-26. The test is described as above. Conditions: MCC and control cell lines, CellTiter-Glo viability, 72 h; series mostly up to 46 µM. The procedure, abridged: as §1
In general terms: ATP-based viability assays read luminescence as a measure of living cells.

The test system of the next test is MKL-1. The test is described as above. Conditions: MCC and control cell lines, CellTiter-Glo viability, 72 h; series mostly up to 46 µM. Summed up:
as §1

A further test concerns MKL-2. The description is as above. Conditions: MCC and control cell lines, CellTiter-Glo viability, 72 h; series mostly up to 46 µM. Summed up:
as §1

A further test deals with WaGa. Described as above. Conditions: MCC and control cell lines, CellTiter-Glo viability, 72 h; series mostly up to 46 µM. Summed up: as §1
Another test has as its system C33A. As to the kind of experiment: Primary qHTS to identify gynecologic anti-cancer compounds using libraries of approved drugs and bioactive compounds (AID 1345084). Further: nearly all actives have a fitted effect of over 55% in size. Conditions: Gynecologic cancer cell panel viability, ATPlite luminescence, 48 h; series mostly up to 57.5 µM. The procedure, abridged: (§2)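 Cytotoxicity screen measuring ATP content by luciferase luminescence. Each compound is applied at five concentrations for 48 h at 37 C with 5% CO2.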
A general note: Quantitative high-throughput screening tests each substance at several concentrations.

For a further test, the system named is CAOV3. Described as above. The conditions noted are these: Gynecologic cancer cell panel viability, ATPlite luminescence, 48 h; series mostly up to 57.5 µM. Summed up:
as §2

The subject of the next test is CASKI. Described as above. Conditions: Gynecologic cancer cell panel viability, ATPlite luminescence, 48 h; series mostly up to 57.5 µM. The procedure, abridged:
as §2

For another test, the system named is Es-2. Described as above. Conditions: Gynecologic cancer cell panel viability, ATPlite luminescence, 48 h; series mostly up to 57.5 µM. The procedure, abridged:
as §2

Another test concerns HeLa. The test is described as above. Conditions: Gynecologic cancer cell panel viability, ATPlite luminescence, 48 h; series mostly up to 57.5 µM. Summed up:
as §2

The subject of the next test is Hek293T. The test is described as above. The conditions noted are these: Gynecologic cancer cell panel viability, ATPlite luminescence, 48 h, control line for the selectivity index; series mostly up to 57.5 µM. Summed up:
as §2

The next test relates to JEG-3. The test is described as above. Conditions: Gynecologic cancer cell panel viability, ATPlite luminescence, 48 h; series mostly up to 57.5 µM. Summed up:
as §2

For the next test, the system named is PA-1. The description is as above. The conditions noted are these: Gynecologic cancer cell panel viability, ATPlite luminescence, 48 h; series mostly up to 57.5 µM. Summed up:
as §2

Another test relates to SKOV3. The test is described as above. The conditions noted are these: Gynecologic cancer cell panel viability, ATPlite luminescence, 48 h; series mostly up to 57.5 µM. The procedure, abridged:
as §2

The next test has as its system Tov-21-G. The description is as above. Conditions: Gynecologic cancer cell panel viability, ATPlite luminescence, 48 h; series mostly up to 57.5 µM. Summed up: as §2
The next test relates to Tov112D. The test is described as above. Conditions: Gynecologic cancer cell panel viability, ATPlite luminescence, 48 h; series mostly up to 57.5 µM. Summed up:
as §2

In another test the test system is UISO. As to the kind of experiment: qHTS assay to identify novel small-molecules to repurpose for Merkel cell carcinoma treatment (AID 1296009). Further: nearly all actives have a fitted effect of over 60% in size. Conditions: MCC and control cell lines, CellTiter-Glo viability, 72 h; series mostly up to 46 µM. The procedure, abridged:
as §1

For a further test, the system named is OV90. The experiment in a line: Primary qHTS to identify gynecologic anti-cancer compounds using libraries of approved drugs and bioactive compounds (AID 1345084). Further: nearly all actives have a fitted effect of over 55% in size. Conditions: Gynecologic cancer cell panel viability, ATPlite luminescence, 48 h; series mostly up to 57.5 µM. The procedure, abridged: as §2
A further test relates to NIH3T3. As to the kind of experiment: qHTS assay to identify novel small-molecules to repurpose for Merkel cell carcinoma treatment (AID 1296009). Further: nearly all actives have a fitted effect of over 60% in size. Conditions: MCC and control cell lines, CellTiter-Glo viability, 72 h; at 44.8 µM (top of the series) unless noted. The procedure, abridged:
as §1

The structures appear in SMILES notation. Records with an inconclusive call do not appear. Activity calls are given as the source filed them. The call rests on the fitted dose curve; in most records, active means well fitted curve in the direction sought with a large enough effect; inconclusive means small, poorly fitted or top-dose-only effect, or another doubt; inactive means no such curve, though single readings can be large; an effect the other way counts as inactive or inconclusive.
Potency means the concentration at half of the fitted maximal effect.

As for `CN1CCC(N(Cc2cccs2)c2ccccc2)CC1`, the Potency result in the test on MCC-13, in the test on MCC-26, in the test with MKL-1, in the test on MKL-2, in the test on WaGa and in the test with C33A was “inactive” throughout. Also, the Potency entry with CAOV3, with CASKI, with Es-2, in the test on HeLa, in the test on Hek293T and in the test on JEG-3 was “inactive” in each case. The Potency entry in the test with PA-1, with SKOV3, with Tov-21-G and in the test on Tov112D was “inactive” throughout.
`CC(C)Cc1ccc(C(C)C(=O)OCc2ccccn2)cc1` (centres undefined): the Potency result in the test on MCC-13, with MCC-26, with MKL-1, with UISO, in the test on WaGa and in the test on C33A was “inactive” throughout. For the same compound, the Potency entry with CAOV3, in the test with CASKI, in the test on Es-2, in the test with HeLa, with Hek293T and in the test on JEG-3 was “inactive” throughout. The Potency entry in the test with OV90, with PA-1, in the test with SKOV3, in the test on Tov-21-G and with Tov112D was “inactive” in each case.
Take `Nc1nc2ccccc2n1Cc1ccc(F)cc1`: the Potency result in the test on MCC-13, in the test on MCC-26, in the test on MKL-1, in the test with C33A, with CAOV3 and in the test with CASKI was “inactive” throughout. Further, the Potency entry in the test on Es-2, in the test on HeLa, in the test with JEG-3, in the test on OV90, in the test on PA-1 and in the test with SKOV3 was “inactive” in each case. Moreover, the Potency entry in the test on Tov-21-G and in the test with Tov112D was “inactive” each time. Moreover, the outcome in the test on NIH3T3 was inactive.
Regarding `O=C(O)c1ccccc1Nc1cc(Cl)ccc1C(=O)O`, the Potency entry in the test on MCC-13, in the test on MCC-26, in the test with MKL-1, with WaGa, in the test with C33A and with CAOV3 was “inactive” in each case. For the same compound, the Potency entry in the test on CASKI, in the test on Es-2, in the test on HeLa, in the test on Hek293T, with JEG-3 and in the test with PA-1 was “inactive” in each case. Further, the Potency entry in the test on SKOV3, in the test with Tov-21-G and in the test with Tov112D was “inactive” throughout.
As to `CC(C)(C)C1CCC(CC2=C(O)c3ccccc3C(=O)C2=O)CC1` (centres undefined), the Potency entry in the test on MCC-13, with MCC-26, with MKL-1, with MKL-2, in the test on WaGa and in the test with C33A was “inactive” throughout. For the same compound, the Potency entry in the test with CAOV3, with CASKI, in the test on Es-2, in the test with HeLa, in the test with Hek293T and with JEG-3 was “inactive” each time. The Potency result in the test with PA-1, in the test with Tov-21-G and with Tov112D was “inactive” each time.
With `O=C1Cc2cc(Cl)ccc2N1`, the Potency result with MCC-13, in the test with MCC-26, with MKL-1, in the test on WaGa, in the test on C33A and in the test on CAOV3 was “inactive” in each case. Moreover, the Potency result with CASKI, in the test with Es-2, in the test on Hek293T, with JEG-3, with OV90 and in the test on PA-1 was “inactive” in each case. The Potency result in the test on SKOV3, in the test on Tov-21-G and in the test with Tov112D was “inactive” each time.
In the case of `CCc1cc2cc(OC)c(OC)cc2c(Cc2ccccc2)n1`, the Potency entry in the test on MCC-13, in the test on MCC-26, in the test on MKL-1, in the test with UISO, in the test with WaGa and in the test with C33A was “inactive” in each case. Further, the Potency entry with CASKI, in the test with Es-2, in the test with HeLa, in the test with Hek293T, with JEG-3 and in the test on OV90 was “inactive” each time. In addition, the Potency result with PA-1, with SKOV3, with Tov-21-G and in the test with Tov112D was “inactive” in each case.
In the case of `Oc1ccc(CCNCCCCCCNCCc2ccccc2)cc1O`, the Potency entry in the test on MCC-13, in the test with MCC-26, in the test on Es-2, with HeLa, with Hek293T and in the test with JEG-3 was “inactive” throughout. The Potency in the test on MKL-1 is 2.11 µM (active); in the test with MKL-2 it was 0.596 µM (active); with WaGa, 10.6 µM (active).
`CC(CC1c2ccccc2CCc2ccccc21)CN(C)C` (centres undefined): the Potency entry in the test on MCC-13, in the test on MCC-26, with MKL-1, in the test with UISO, with WaGa and in the test on C33A was “inactive” each time. For the same compound, the Potency entry in the test on CASKI, with Es-2, with HeLa, in the test with JEG-3, with PA-1 and in the test on Tov-21-G was “inactive” in each case. In addition, in the test on Tov112D, the Potency result is “inactive”. Also, the Potency in the test with OV90 is 17.8 µM (active).
Turning to `Cc1ccc(/C=N/n2c(-c3ccccc3)csc2=S)cc1`, the Potency result in the test with MCC-13, in the test with MCC-26, in the test on MKL-1, in the test on C33A, in the test with CAOV3 and with CASKI was “inactive” each time. Moreover, the Potency entry in the test with Es-2, with HeLa, in the test on Hek293T, in the test with JEG-3, with OV90 and with PA-1 was “inactive” throughout. For the same compound, the Potency entry in the test with SKOV3, in the test with Tov-21-G and with Tov112D was “inactive” each time.
With `CC[N+](CC)(CC)CCOC(=O)C(C1CCCC1)C1CCCC1`, the Potency result with MCC-13, in the test with MCC-26, in the test with C33A, with CAOV3, in the test with Es-2 and in the test on HeLa was “inactive” each time. In addition, the Potency entry in the test with Hek293T, with JEG-3, with SKOV3, with Tov-21-G and in the test with Tov112D was “inactive” each time. Further, the values for the Potency in the test on MKL-1, in the test with MKL-2 and in the test on WaGa were 11.9 µM (active), 5.96 µM (active) and 9.44 µM (active), respectively.
Consider `CC(=O)/C=C/C=C1/C2CCC(C2)C1(C)C` (centres undefined), for which the Potency entry in the test with MCC-13, in the test on MCC-26, in the test with MKL-1, in the test with UISO, in the test with C33A and in the test on CAOV3 was “inactive” each time. Further, the Potency result with CASKI, in the test on Es-2, in the test with HeLa, in the test on Hek293T, with JEG-3 and in the test on OV90 was “inactive” throughout. For the same compound, the Potency entry in the test with SKOV3, in the test on Tov-21-G and in the test with Tov112D was “inactive” each time.
As for `CO/N=C(/C(=O)N[C@@H]1C(=O)N2C(C(=O)OCOC(=O)C(C)(C)C)=C(C)CS[C@H]12)c1csc(N)n1`, the Potency entry in the test on MCC-13, in the test on MCC-26, in the test with MKL-1, in the test with UISO, in the test on C33A and in the test with CAOV3 was “inactive” each time. Further, the Potency entry in the test with CASKI, in the test with Es-2, in the test with HeLa, with Hek293T, with JEG-3 and in the test with OV90 was “inactive” in each case. The Potency entry in the test on PA-1, in the test on SKOV3, with Tov-21-G and in the test with Tov112D was “inactive” each time.
For the compound `CN(C)CCOC1=Cc2ccccc2Sc2ccc(Cl)cc21`, the Potency entry in the test on MCC-13, in the test with MCC-26, in the test with MKL-1, in the test with UISO, with C33A and with CAOV3 was “inactive” throughout. Also, the Potency entry in the test with CASKI, with Es-2, in the test on HeLa, in the test on Hek293T, with JEG-3 and with PA-1 was “inactive” throughout. Also, the Potency result in the test on SKOV3, with Tov-21-G and with Tov112D was “inactive” in each case.
As for `Cc1ccc(C(=O)Oc2ccc(C(O)CNC(C)(C)C)cc2OC(=O)c2ccc(C)cc2)cc1` (centres undefined), the Potency entry with MCC-13, in the test on MCC-26, in the test with UISO, in the test with C33A, in the test with CASKI and in the test with Es-2 was “inactive” each time. Also, the Potency entry in the test with HeLa, with Hek293T, with JEG-3, with PA-1, in the test on Tov-21-G and in the test with Tov112D was “inactive” throughout. Also, in the test on NIH3T3, the compound was called inactive.
In the case of `Nc1cccc2c(N)cccc12`, the Potency is 38.6 µM (active) with MCC-13; 6.11 µM (active) in the test on MKL-1; 1.93 µM (active) in the test with MKL-2; 10.9 µM (active) in the test on UISO; 19.3 µM (active) with WaGa; 20 µM (active) with OV90. In addition, the Potency result in the test on Es-2, with HeLa and in the test on Hek293T was “inactive” throughout.

The record behind these values is PubChem BioAssay (NCATS).
